# Screens from PubChem BioAssay.
# TGFb SMAD3 inh: qHTS for Inhibitors of TGF-b. HepG2 CAGA-GFP TGF-b/SMAD3 reporter, GFP fluorescence, 18 h; TGF-beta stimulated, 500 pg/mL final. Potency, µM (doses to about 46.1 µM), for inactives: at the top dose activity, negative = inhibition, usual class: inhibitors. 410,000 compounds, 1.2% hits; also: % is scaled to controls: 0 for no effect and ±100 for the full control effect; nearly all actives have a fitted effect of over 65% in size
#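 GFP signal (ex488/em500-530) from TGF-beta-stimulated HEPG2 CAGA-GFP cells, 500 pg/mL final, 18 h at 37 degrees C in DMEM plus 1% FBS, normalized to unstimulated and DMSO-stimulated controls.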
# VP16 counter: VP16 counterscreen qHTS for inhibitors of ROR gamma transcriptional activity; Drosophila S2 Gal4-VP16 UAS-luciferase, luminescence, 20 h; Potency, µM (series often up to 53.6 µM), inactives show at the highest dose activity, negative = inhibition, usual class: inhibitors; 310,000 compounds, 3.5% hits; AID 2546, 2010;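 also: Gal4-VP16 expression switched on by copper sulfate through the metallothionein promoter; % is scaled to controls: 0 for no effect and ±100 for the full control effect; nearly all actives have a fitted effect of over 50% in size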
# ATXN viability: Viability Counterscreen for Primary qHTS for Inhibitors of ATXN expression; S2 cells (HEK-293 line with an ATXN2-luciferase reporter) viability, CellTiter-Fluor protease fluorescence, 24 h; Potency, µM (series often up to 56.7 µM), actives largely listed as cytotoxic; 400,000 compounds, 0.49% hits; AID 651635, 2014; also: nearly all actives have a fitted effect of over 40% in size
# HepG2 viability: qHTS for Inhibitors of TGF-b: Cytotox Counterscreen; HepG2 CAGA-GFP viability, ATP luminescence, 18 h; Potency, µM (titrated, usually from 46.1 µM), inactives show at the highest dose activity change, negative = cytotoxicity, actives largely listed as cytotoxic; 410,000 compounds, 0.76% hits; AID 588856, 2011
#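 HepG2 CAGA-GFP cells (1000/well, DMEM with 1% FBS) received compound, then TGF-beta at 500 pg/mL final, and were incubated 18 hours at 37 degrees C. Viability was read by CellTiter-Glo luminescence. Media-only wells were set as complete cell-killing and DMSO as no toxicity.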
# ATXN2 expr inh: Primary qHTS for Inhibitors of ATXN expression; AID 1745845, 2022; Potency, µM (titrated, usually from 57 µM), without a hit: at the top dose activity change, negative = inhibition, actives largely listed as inhibitors; 360,000 compounds, 0.72% hits; HEK-293 ATXN2-luciferase reporter, luminescence, 24 h; also: % is scaled to controls: 0 for no effect and ±100 for the full control effect; nearly all actives have a fitted effect of over 55% in size
#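 qHTS (up to 57 uM final) was run with 24 h compound exposure of reporter cells at 37 °C. Each well was multiplexed: SteadyGlo luminescence measured ATXN2-luciferase expression after a fluorogenic Gly-Phe-AFC viability readout (25 uM final).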
# RORgamma inh: qHTS for inhibitors of ROR gamma transcriptional activity. Nuclear receptor ROR-gamma (Mus musculus), P51450. Drosophila S2 Gal4-RORgamma UAS-luciferase reporter, 20 h. Potency, µM (top dose mostly 53.6 µM), for inactives: at the highest dose activity change, negative = inhibition, hits mostly inhibitors. 310,000 compounds, 5.4% hits; also: % is scaled to controls: 0 for no effect and ±100 for the full control effect; nearly all actives have a fitted effect of over 60% in size
# Target sequence (P51450 whole entry, looked up, the tested form may be a part): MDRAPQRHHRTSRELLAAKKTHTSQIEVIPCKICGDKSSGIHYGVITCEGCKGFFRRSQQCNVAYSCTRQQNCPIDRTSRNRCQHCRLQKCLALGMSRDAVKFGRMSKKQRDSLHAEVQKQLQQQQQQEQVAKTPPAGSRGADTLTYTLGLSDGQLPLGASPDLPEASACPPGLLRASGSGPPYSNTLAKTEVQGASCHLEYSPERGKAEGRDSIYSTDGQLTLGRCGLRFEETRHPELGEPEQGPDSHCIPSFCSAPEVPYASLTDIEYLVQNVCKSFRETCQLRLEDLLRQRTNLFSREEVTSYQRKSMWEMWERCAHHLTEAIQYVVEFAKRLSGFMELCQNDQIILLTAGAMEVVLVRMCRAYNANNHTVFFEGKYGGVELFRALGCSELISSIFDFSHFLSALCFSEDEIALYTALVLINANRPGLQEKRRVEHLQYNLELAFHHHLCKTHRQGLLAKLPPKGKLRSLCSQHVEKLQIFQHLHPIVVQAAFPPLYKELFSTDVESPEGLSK
#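 A Gal4/UAS one-hybrid system in insect cells: metallothionein-promoter Gal4–ROR gamma fusion plus Photinus luciferase reporter. Copper sulfate 700 uM final, 20 hr ambient incubation, luminescent detection after 10 min with reagent.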
# Starred values were filed as active, the others as inactive; i = inactive; ? = inconclusive; / = no result given; [ ] = dose if it differs, or a comment. Most compounds without a hit are left out; they make up all but 6.1% or so of the library. Calls follow the shape of the dose curve; as a rule, active = well fitted curve in the direction sought with a large enough effect; inconclusive = small, poorly fitted or top-dose-only effect, or another doubt; inactive = no such curve, though single readings can be large; an effect the other way counts as inactive or inconclusive. Potency is read from the fitted curve at half-maximal effect.
SMILES,TGFb SMAD3 inh,VP16 counter,ATXN viability,HepG2 viability,ATXN2 expr inh,RORgamma inh
O=S(=O)(NCc1ccccc1)c1ccc(NC(=S)NCc2ccco2)cc1,?,-15.6%,i,11.2µM*,/,?
NNC(=S)NC1CCCCC1,-1.6%,7.08µM*,?,0.6%,-17.2%,2.82µM*
Clc1ccc2c(N/N=C/c3cccc(Br)c3)ccnc2c1,-47.4%,?,/,-59.1%,?,-117.0%
COc1ccc(C)cc1NC(=O)CSc1nnc(COc2ccccc2)n1Cc1ccco1,-11.0%,?,i,-36.0%,-16.0%,-108.5%
CC(/C=C/c1ccccc1)=N/NC(=O)c1nc2nc(C)cc(C)n2n1,-2.4%,-3.0%,?,15.9%,/,?
COc1cccc(OC(=O)c2cc3ccccc3oc2=O)c1,-12.7%,2.6%,i,-100.4%,1.4%,15.7%
N#Cc1c(NC(=O)c2ccc(Cn3cc(Br)cn3)o2)sc2c1CCCCCC2,?,-10.3%[0.365 µM],?,-2.0%,5.1%,5.62µM*
CC(/C=N/n1c(-c2ccccc2)n[nH]c1=S)=C\c1ccco1,1.2%,7.08µM*,i,-8.0%,-2.6%,?
COc1cccc(C(=O)Nc2nc(-c3nnn(-c4ccccc4C(F)(F)F)c3C)ns2)c1,12.6µM*,/,i,-54.1%,-24.5%,/
Cn1c(=O)[nH]c(=O)c2c1nc(N1CCCCC1)n2C/C=N/NC(=O)c1cc(Br)ccc1O,5.8%,?,i,-12.8%,-22.6%,12.6µM*
Cc1ccc(C)c(NC(=S)NC2CC3CCCC(C2)N3CC(C)C)c1 (stereo not given),0.0%,?,i,-8.6%,-11.0%,14.1µM*
c1ccc2c(c1)sc[n+]2CCC1CCCCC1,?,/,/,-81.2%,/,/
O=C(NCCc1ccccn1)c1ccc(OC2CCN(CCc3ccccc3)CC2)cc1,-6.8%,-18.4%,i,-13.8%,11.2%,-35.0%
COc1cc(C(=O)NC(=S)NNC(=O)[C@H]2C[C@@H]2c2ccccc2)cc(OC)c1OC,-19.4%,-13.7%,i,0.2%,-19.0%,11.2µM*
O=C(NC(=S)NCc1cccnc1)c1cc2ccccc2o1,-4.9%,-20.6%,i,-3.7%,8.1%,12.6µM*
Cc1ccccc1NS(=O)(=O)c1ccc(Br)s1,-29.6%,/,i,-9.9%,4.6%,/
Cc1ccc(-c2cnc3n2CCCCC3)cc1,-0.6%,-14.8%,i,6.5%,/,3.55µM*
O=C(Cc1ccccc1)Nc1cccc(C(=O)O)c1O,14.0%,10µM*,?,21.5%,5.7%,-31.4%
COc1ccc(C2=NCCc3cc(OC)c(OC)cc32)cc1OC,-7.7%,6.31µM*,i,-3.7%,-14.5%,-7.0%
COCCNC(=O)c1ccc2c(c1)NC(=O)C(CS(=O)(=O)Cc1ccc(F)cc1Cl)N2 (stereo not given),-1.9%,/,/,-2.0%,/,/
Cc1ccc(NC(=S)NC2CCCC2)c(C)c1,-22.2%,6.31µM*,i,-27.1%,1.9%,7.08µM*
Cc1ccc(Cn2c(C(CO)Nc3nc(-c4ccc(F)cc4)cs3)nc3ccccc32)cc1 (stereo not given),-2.5%,/,/,16.4%,?,/
COc1ccc2nc3n(c(=O)c2c1)-c1cc2ccccc2cc1C(=O)NC3Cc1ccc(O)cc1 (stereo not given),?,/,?,-18.3%,?,/
Fc1ccccc1/C=N/Nc1nc2ccccc2o1,-0.5%,11.2µM*,i,-3.4%,9.4%,6.31µM*
COc1cccc(C(=O)Nc2nc(-c3nnn(-c4cc(C)ccc4C)c3C)ns2)c1,-14.6%,/,i,-11.6%,8.2%,/
CN(C)CCNc1ccc2ncn3c4ccc(O)cc4c(=O)c1c23,?,/,i,1.2%,3.98µM*,/
Cc1cc(C)c2c(/C=C/c3ccc(N(C)C)cc3)ccnc2c1,-9.8%,/,/,4.1%,/,/
Cn1c(=NC(=O)c2ccco2)sc2ccccc21,-17.6%,-21.0%,i,1.3%,1.1%,-40.4%
